Screening data as filed in PubChem.
Only some compounds are listed: those with a hit (about 3.8% of all), similar ones and a draw of the others.
ELG1 repair inh – blocks ELG1-dependent DNA repair in HEK293T cells. HEK293T ELG1-luciferase reporter, luminescence, 16 h; DNA damage induced by 5-fluorouridine. Potency, µM (series often up to 46.1 µM), without a hit: at the top dose activity change, negative = inhibition, usual class: inhibitors. 330,000 compounds, 2.3% hits; note: potency is the fitted concentration of half-maximal effect; % is set by controls: 0 for no effect and ±100 for the full control effect; nearly all actives have a fitted effect of over 55% in size
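Cells (2,000 per well) received 5-fluorouridine plus test compound or DMSO and were incubated 16 hr at 37 °C, 5% CO2. Luciferase activity was read by luminescence 30 min after ONE-Glo addition; signal suppression marked inhibition of damage-induced ELG1 function.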
Nrf2 block – blocks Nrf2 signaling; A549 ARE-Fluc reporter, luciferase luminescence, 18-24 h; Potency, µM (highest dose often 46 µM), for inactives: top-dose activity change, negative = inhibition, hits mostly inhibitors; 360,000 compounds, 2.1% hits; note: potency is the fitted concentration of half-maximal effect; % is set by controls: 0 for no effect and ±100 for the full control effect; nearly all actives have a fitted effect of over 60% in size
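A549 ARE_Fluc cells (5000/well, 5% FBS OPTI-MEM) pre-incubated 2 h, then treated with compounds 18-24 h at 37C/5% CO2 in concentration-response. CellTiter-Fluor viability read first; BugLite luciferase luminescence after 15 min at room temperature gives Nrf2 activity.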
A549 viability – kills or reduces viability of A549 cells in Nrf2 counter-screen; A549 ARE-Fluc cells, CellTiter-Fluor viability, 18-24 h; Potency, µM (series often up to 46 µM), without a hit: top-dose activity change, negative = cytotoxicity, usual class: inhibitors; 390,000 compounds, 0.16% hits; note: potency is the fitted concentration of half-maximal effect; % is set by controls: 0 for no effect and ±100 for the full control effect
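A549 ARE_Fluc cells in 5% FBS OPTI-MEM were exposed to compounds in concentration-response for 18-24 h at 37 deg C. Viability was read by CellTiter-Fluor fluorescence (Ex 405/Em 525) after 30 min, before the luciferase read.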
Nrf2 activator – activators of Nrf2 (ARE) signaling | AREc32 ARE-luciferase reporter (MCF7-derived line), luminescence, 24 h | Potency, µM (top dose mostly 46.1 µM), inactives show at the highest dose activation, most hits filed as activators | 410,000 compounds, 0.31% hits | AID 624171; note: potency is the fitted concentration of half-maximal effect; % of control where 0% means no effect; nearly all actives have a fitted effect of over 65% in size
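Cells of the AREc32 ARE-luciferase line are plated in OPTI-MEM containing 5% FBS and left overnight at 37 deg C. Compounds are pinned in, incubation continues 24 hr, and firefly luciferase signal is then measured.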
IDH1 R132H inh – human IDH1 R132H inhibition. O75874. IDH1-R132H enzyme, NADPH consumption, diaphorase/resazurin fluorescence. Potency, µM (doses to about 76.6 µM), without a hit: at the highest dose activity change, negative = inhibition, hits mostly inhibitors. 390,000 compounds, 0.093% hits; note: potency is the fitted concentration of half-maximal effect; % is set by controls: 0 for no effect and ±100 for the full control effect; nearly all actives have a fitted effect of over 65% in size
Target sequence (O75874 whole entry R132H, stated change not applied): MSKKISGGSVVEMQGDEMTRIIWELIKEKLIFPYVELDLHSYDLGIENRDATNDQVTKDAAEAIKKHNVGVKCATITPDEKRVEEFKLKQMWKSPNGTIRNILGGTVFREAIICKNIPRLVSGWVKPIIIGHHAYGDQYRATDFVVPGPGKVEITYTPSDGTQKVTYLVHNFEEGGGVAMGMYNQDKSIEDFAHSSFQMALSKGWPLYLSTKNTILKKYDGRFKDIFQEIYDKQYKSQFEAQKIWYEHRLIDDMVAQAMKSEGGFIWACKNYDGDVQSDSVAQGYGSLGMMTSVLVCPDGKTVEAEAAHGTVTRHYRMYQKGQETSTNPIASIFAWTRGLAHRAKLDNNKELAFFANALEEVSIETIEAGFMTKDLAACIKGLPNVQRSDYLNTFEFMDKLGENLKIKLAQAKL
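IDH1-R132H (0.5 ug/mL dispensed) in pH 7.5 Tris buffer was preincubated 30 min with compound, then given a substrate mix of 0.016 mM NADPH and 2 mM alpha-KG for 80 min at room temperature; remaining NADPH was read by diaphorase/resazurin fluorescence.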
Resorufin autofl – interferes with resorufin fluorescence in IDH1 counter-screen | inhibition of signal, % at 51.2 µM | Resorufin detection reagent fluorescence interference, cell-free | shares compounds with IDH1 R132H inh | 750 tested, under 10 active | AID 623980;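 note: 0% = wells with normal resorufin and full inhibition = wells lacking resorufin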
IDH1 WT – wild-type IDH1 (human) inhibition counterscreen. shares compounds with IDH1 R132H inh. WT IDH1 enzyme, NADPH diaphorase/resazurin fluorescence. Potency, µM (doses to about 115 µM), without a hit: at the highest dose activity change, negative = inhibition, actives largely listed as inhibitors. 750 compounds, 9% hits. AID 623995;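 note: potency is the fitted concentration of half-maximal effect; 0% = full WT IDH1 enzyme control and full inhibition = no enzyme wells; nearly all actives have a fitted effect of over 55% in size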
Target sequence (O75874 whole entry, looked up): as the sequence (O75874 whole entry R132H, stated change not applied) above, with H132R counted along it
IDH1 R132H conf – inhibits human mutant IDH1 enzyme in cherrypick confirmation. shares compounds with IDH1 R132H inh. 750 compounds, 83% hits. IDH1 R132H enzyme, NADPH diaphorase/resazurin fluorescence. AID 624002. Potency, µM (highest dose often 76.6 µM), for inactives: at the highest dose activity change, negative = inhibition, hits mostly inhibitors; note: potency is the fitted concentration of half-maximal effect; nearly all actives have a fitted effect of over 50% in size
The depositor's hits bear a star; ? = inconclusive; nt = no result shown; [ ] = dose if it differs, or a comment. Calls come from the whole dose curve; as a rule, active = well fitted curve in the direction sought with a large enough effect; inconclusive = small, poorly fitted or top-dose-only effect, or another doubt; inactive = no such curve, though single readings can be large; an effect the other way counts as inactive or inconclusive.

SMILES	ELG1 repair inh	Nrf2 block	A549 viability	Nrf2 activator	IDH1 R132H inh	Resorufin autofl	IDH1 WT	IDH1 R132H conf
CCOC(=O)c1c(NC(=O)c2cccc(N3C(=O)CCC3=O)c2)sc(C)c1C	?	-25.7%	-5.1%	0.2%	7.1%	nt	nt	nt
O=C1NC[C@H](Cc2ccccc2)N(C[C@H]2CCCN2C[C@H](Cc2ccccc2)N2C[C@H](Cc3ccccc3)N(CC3CCCCC3)C(=O)C2=O)C1=O	nt	?	?	-2.9%	?	5.6	-4.5%	?
CN(C)Cc1csc(Nc2ccc(C(=O)c3ccccc3)cc2)n1	nt	nt	nt	6.3%	nt	nt	nt	nt
CCOc1ccc(C2c3c(-c4cc(C)ccc4O)n[nH]c3C(=O)N2Cc2cccnc2)cc1OCC (stereo not drawn)	nt	17.4%	0.7%	4.3%	?	-2.6	0.4%	35.5µM*
CCCn1cc(S(=O)(=O)c2cc(C)ccc2C)c(=O)c2cc(F)c(N3CCCCCC3)cc21	nt	?	-18.0%	-0.2%	?	-5.2	-9.3%	15.8µM*
Clc1cccc(-c2nnc(SCc3nc4ccccc4[nH]3)n2Cc2ccco2)c1	0.0%	-20.3%	-16.5%	2.7%	-0.8%	nt	nt	nt
CCc1ccc(C2c3c(-c4cc(C)ccc4O)n[nH]c3C(=O)N2Cc2cccnc2)cc1 (stereo not drawn)	nt	-0.6%	-7.0%	-1.4%	28.2µM*	-6.7	-3.0%	15.8µM*
O=C(Nc1ccc2oc(-c3ccccc3)nc2c1)c1cccnc1	?	-16.2%	-2.9%	4.8%	5.6%	nt	nt	nt
CC[C@H](C)[C@H]1CNC(=S)N1CC1CCN(CCC(C)C)CC1	nt	nt	nt	-0.5%	0.9%	nt	nt	nt
CCC(C)Sc1cc(-c2nc3ccccn3c2NC2CCCCC2)ccc1OC (stereo not drawn)	?	?	?	-3.1%	7.1%	nt	nt	nt
COc1ccc(/C=C/C(=O)Nc2ccc(-n3nncc3-c3ccc(OC)c(OC)c3)cc2)cc1OC	?	?	0.0%	3.1%	2.5%	nt	nt	nt
CCOC(=O)c1ccc(N2C(=O)c3n[nH]c(C)c3C2c2ccc(CC)cc2)cc1 (stereo not drawn)	nt	-0.2%	2.6%	-0.3%	?	0.4	1.4%	?
CCOc1ccc(NC(=O)CN2C(=O)C(c3ccccc3)=NC23CCC(C)CC3)cc1 (stereo not drawn)	nt	?	?	-0.1%	22.4µM*	1.6	2.7%	15.8µM*
Cc1ccc2c(c1)c1ccc3c(c1n2C)C(=O)C=CC3=O	-25.8%	-27.5%	?	10.3%	41.4µM*	1.7	59.5%	22.4µM*
O=C1NC[C@H](Cc2ccccc2)N(C[C@H]2CCCN2C[C@H](Cc2ccccc2)N2C[C@H](Cc3ccccc3)N(CCc3ccccc3)C(=O)C2=O)C1=O	nt	?	?	-3.3%	?	-0.4	1.3%	28.2µM*
COc1cc(OC)c(NC(=O)c2ccc3c(SCC(=O)O)c4c(nc3c2)CCCC4)cc1Cl	6.5%	0.7%	-0.8%	4.5%	?	8.0	-17.9%	28.2µM*
COc1ccc(-c2oc(NC(=O)CCl)c(C#N)c2-c2ccc(OC)cc2)cc1	?	-14.5%	-6.3%	?	29.3µM*	9.6	79.4µM*	8.91µM*
Cc1cccc(-n2c(SCC(=O)Nc3ccccc3Cl)nc3n[nH]c(C)c3c2=N)c1	nt	nt	-9.2%	-2.6%	?	-8.8	-1.8%	25.1µM*
Cc1ccc(CSC2=Nc3ccccc3C3=NC(CCC(=O)NCCc4ccccc4)C(=O)N23)cc1 (stereo not drawn)	nt	nt	2.7%	8.4%	?	0.9	4.4%	-9.2%
CCC(=O)N(CCC1(c2ccccc2OC)CCOC(C(C)C)C1)Cc1ccco1 (stereo not drawn)	-29.4%	?	-4.4%	11.9%	?	2.6	7.3%	39.8µM*
COc1ccc(N2CCN(C(=O)CCc3c(C)nc4c(-c5ccccc5)c(C)nn4c3C)CC2)cc1	nt	-27.7%	-6.1%	-1.4%	-2.7%	nt	nt	nt
O=C(NC(CSC(=O)c1ccccc1)C(=O)O)OCc1ccccc1 (stereo not drawn)	nt	-7.2%	8.3%	0.0%	-1.3%	nt	nt	nt
COc1cccc(-c2coc3c(C)c4oc(=O)c(CCC(=O)O)c(C)c4cc23)c1	-14.3%	?	-6.8%	3.4%	26.1µM*	11.5	35.5µM*	25.1µM*
CCc1ccc(OCCn2c(C3CC(=O)N(Cc4ccc(F)cc4)C3)nc3ccccc32)cc1 (stereo not drawn)	nt	14.6µM*	-16.7%	-2.8%	?	-3.8	-8.0%	?
COc1ccc2nc(C)cc(N/N=C/c3cccc(OC)c3O)c2c1	2.1%	-5.1%	-3.5%	6.6%	-11.2%	nt	nt	nt
SMILES	ELG1 repair inh	Nrf2 block	A549 viability	Nrf2 activator	IDH1 R132H inh	Resorufin autofl	IDH1 WT	IDH1 R132H conf
CCOC(=O)c1ccc(N2C(=O)c3n[nH]c(-c4cccs4)c3C2c2cccc(O)c2)cc1 (stereo not drawn)	nt	?	-23.5%	-4.0%	?	4.1	0.3%	15.8µM*
Cc1c(C(=O)Nc2cc(F)ccc2F)sc2nc3n(c(=O)c12)CCCCC3	?	3.6%	-0.4%	-0.5%	2.5%	nt	nt	nt
CC(=O)Oc1ccc(C(=O)[C@H]2[C@H]3C(=O)N(c4ccc(C)cc4C)C(=O)[C@H]3[C@@H]3C=CC=NN32)cc1	-7.5%	-2.7%	-6.9%	2.7%	41.4µM*	4.4	-10.7%	28.2µM*
Cc1cccc(NC(=O)c2sc3nc(-c4cc5ccc(O)cc5oc4=O)[nH]c(=O)c3c2C)c1	nt	?	3.7%	-0.2%	20.3%	nt	nt	nt
Cc1cc(C)cc(N(C(=O)Cc2cccs2)C(C(=O)NC2CCCC2)c2ccc(C)o2)c1 (stereo not drawn)	17.4%	-10.0%	2.8%	-0.2%	7.36µM*	-7.9	9.7%	3.98µM*
COc1ccc([N+](=O)[O-])cc1N(CC(=O)N1CCN(Cc2ccccc2)CC1)S(C)(=O)=O	6.3%	5.2%	-2.2%	2.5%	5.8%	nt	nt	nt
Cc1ccc(NS(=O)(=O)c2ccc(-c3cc(C)no3)cc2)c(C)c1	nt	?	-13.2%	-1.0%	-11.3%	nt	nt	nt
